Records with an inconclusive call do not appear. Activity calls are given as the source filed them. Rule for the calls: active = hit-call score of the fitted dose curve at least 0.9, where 1 is the maximum; inconclusive = response in the unintended direction; inactive = score below 0.9.
System: not listed separately
Test: TOX21_p53_BLA_p4_viability: Viability Assessment in the Tox21 HCT-116 p53 Agonism Beta-lactamase Assay, Phase 4 (AID 2283597);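 note: hits lower the luminescence signal meaning cytotoxicity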
Procedure, shortened: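 In this multiplexed secondary endpoint, HCT116 cells (4000 per well, compound at 5 h, 16 h treatment) received CellTiter-Glo after the beta-lactamase read. Luminescence after 30 min RT reflects ATP, and falling signal marks cytotoxicity.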

Row | Structure (SMILES) | outcome | AC50
1 | CC(C)=CCCC(C)=CCCC(C)=CCO | inactive | 
2 | O=Cc1ccc(F)cc1 | inactive | 
3 | OCC(CO)(CO)COCC(CO)(CO)CO | inactive | 
4 | CCCCC(CC)COCCC#N (stereo not given) | inactive | 
5 | CCCCC(CC)COC(=O)/C=C\C(=O)OCC(CC)CCCC (stereo not given) | inactive | 
6 | C=CC(=O)NCOCC(C)C | inactive | 
7 | COc1ccc(O)cc1 | inactive | 
8 | CC(=O)Nc1ccccc1O | inactive | 
9 | c1cc(C(c2ccc(OCC3CO3)cc2)c2ccc(OCC3CO3)cc2)ccc1OCC1CO1 (stereo not given) | inactive | 
10 | CC(C)C1CCC(O)CC1 (stereo not given) | inactive | 
11 | Nc1ccc(S(=O)(=O)O)c(N)c1 | inactive | 
12 | CC(C)=CCC/C(C)=C/COC=O | inactive | 
13 | C=CC(=O)OCCn1c(=O)n(CCOC(=O)C=C)c(=O)n(CCOC(=O)C=C)c1=O |  | 15.4 µM (active)
14 | CO[Si](CCCn1c(=O)n(CCC[Si](OC)(OC)OC)c(=O)n(CCC[Si](OC)(OC)OC)c1=O)(OC)OC | inactive | 
15 | CC(=O)c1c(C)cc(C(C)(C)C)cc1C | inactive | 
16 | O=P(c1ccccc1)(c1ccccc1)c1ccccc1 | inactive | 
17 | CC(=O)[O][Al][O]C(C)=O | inactive | 
18 | CC(C=O)Cc1ccc(C(C)C)cc1 (stereo not given) | inactive | 
19 | CC(=O)C(C)=O | inactive | 
20 | O=C(O)c1cn(C2CC2)c2cc(N3CCNCC3)c(F)cc2c1=O | inactive | 
21 | Cc1ccc(C=O)s1 | inactive | 

Molecular target: Cellular tumor antigen p53 (Homo sapiens) (UniProt P04637)
Test: TOX21_p53_BLA_p5_ratio: Tox21 HCT-116 p53 Agonism Beta-lactamase Assay, Ratio, Phase 5 (AID 2283599)
Procedure, shortened: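 HCT-116 p53-bla cells (4000/well) plated 5 h, dosed with compound (217-fold DMSO dilution) for 16 h at 37 C; CCF4-AM substrate 2 h at room temperature. Activity is the 460/530 nm emission ratio (405 nm excitation), fitted in gain-of-signal direction versus DMSO.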

Cellular tumor antigen p53 (Homo sapiens), sequence (P04637 whole entry, looked up): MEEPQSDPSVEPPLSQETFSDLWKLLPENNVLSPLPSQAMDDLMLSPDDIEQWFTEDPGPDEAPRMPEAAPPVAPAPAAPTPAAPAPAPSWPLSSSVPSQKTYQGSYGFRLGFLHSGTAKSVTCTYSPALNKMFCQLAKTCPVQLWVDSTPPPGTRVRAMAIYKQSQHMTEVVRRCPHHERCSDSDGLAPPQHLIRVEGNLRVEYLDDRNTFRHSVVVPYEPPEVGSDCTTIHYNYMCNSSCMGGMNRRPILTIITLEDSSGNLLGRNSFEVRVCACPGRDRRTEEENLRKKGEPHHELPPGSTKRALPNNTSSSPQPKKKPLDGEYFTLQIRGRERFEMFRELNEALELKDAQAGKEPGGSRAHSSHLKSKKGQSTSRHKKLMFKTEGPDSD

Row | Structure (SMILES) | outcome
22 | CC(C)=CCCC(C)=CCCC(C)=CCO | inactive
23 | OCC(CO)(CO)COCC(CO)(CO)CO | inactive
24 | CCCCC(CC)COCCC#N (stereo not given) | inactive
25 | CCCCC(CC)COC(=O)/C=C\C(=O)OCC(CC)CCCC (stereo not given) | inactive
26 | COc1ccc(O)cc1 | inactive
27 | CC(C#N)(CCC(=O)O)N=NC(C)(C#N)CCC(=O)O (stereo not given) | inactive
28 | CC(C)(C)NC(N)=O | inactive
29 | CC(C)[C@H]1CC[C@@H](C)CC1=O | inactive
30 | C=CC(=O)OCC(O)COc1ccccc1 (stereo not given) | inactive
31 | Nc1ccc(S(=O)(=O)O)c(N)c1 | inactive
32 | CCCCCCCCCCCCSC | inactive
33 | CC(C)=CCC/C(C)=C/COC=O | inactive
34 | C=CC(=O)OCCn1c(=O)n(CCOC(=O)C=C)c(=O)n(CCOC(=O)C=C)c1=O | inactive
35 | C=C[C@@H](C)CCC=C(C)C | inactive
36 | O=C1CCCCCCCCCCCCCCO1 | inactive
37 | CSc1nc(NC2CC2)nc(NC(C)(C)C)n1 | inactive
38 | Cc1ccc(C=O)s1 | inactive

System: not listed separately
Test: TOX21_p53_BLA_p5_viability: Viability Assessment in the Tox21 HCT-116 p53 Agonism Beta-lactamase Assay, Phase 5 (AID 2283600)
Procedure, shortened: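 Here cell health was gauged by ATP levels in wells holding 4000 cells, each treated 16 h with DMSO-delivered compounds at 217-fold dilution; reduced luminescence marked toxicity.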

Row | Structure (SMILES) | outcome
39 | CC(C)=CCCC(C)=CCCC(C)=CCO | inactive
40 | O=Cc1ccc(F)cc1 | inactive
41 | OCC(CO)(CO)COCC(CO)(CO)CO | inactive
42 | CCCCC(CC)COCCC#N (stereo not given) | inactive
43 | COc1ccc(O)cc1 | inactive
44 | O=C[C@@H](O)[C@H](O)[C@H](O)CO | inactive
45 | CC(C#N)(CCC(=O)O)N=NC(C)(C#N)CCC(=O)O (stereo not given) | inactive
46 | CC(C)(C)NC(N)=O | inactive
47 | COc1cccc(OC)c1 | inactive
48 | c1cc(C(c2ccc(OCC3CO3)cc2)c2ccc(OCC3CO3)cc2)ccc1OCC1CO1 (stereo not given) | inactive
49 | C=CC(=O)OCC(O)COc1ccccc1 (stereo not given) | inactive
50 | CC(C)C1CCC(O)CC1 (stereo not given) | inactive
51 | Nc1ccc(S(=O)(=O)O)c(N)c1 | inactive
52 | CCCCCCCCCCCCSC | inactive
53 | CCCCCCCCCCC(CO)CCCCCCCC (stereo not given) | inactive
54 | CC(C)=CCC/C(C)=C/COC=O | inactive
55 | C=CC(=O)OCCn1c(=O)n(CCOC(=O)C=C)c(=O)n(CCOC(=O)C=C)c1=O | inactive
56 | CC(=O)c1c(C)cc(C(C)(C)C)cc1C | inactive
57 | C=C[C@@H](C)CCC=C(C)C | inactive
58 | O=C1CCCCCCCCCCCCCCO1 | inactive
59 | O=P(c1ccccc1)(c1ccccc1)c1ccccc1 | inactive
60 | C=CCOc1nc(OCC=C)nc(OCC=C)n1 | inactive
61 | CC(=O)[O][Al][O]C(C)=O | inactive
62 | CC(C=O)Cc1ccc(C(C)C)cc1 (stereo not given) | inactive
63 | CC(=O)C(C)=O | inactive
64 | O=C(O)c1cn(C2CC2)c2cc(N3CCNCC3)c(F)cc2c1=O | inactive
65 | Cc1ccc(C=O)s1 | inactive

Molecular target: Cellular tumor antigen p53 (Homo sapiens) (UniProt P04637)
Test: TOX21_p53_BLA_p4_ratio: Tox21 HCT-116 p53 Agonism Beta-lactamase Assay, Ratio, Phase 4 (AID 2283601)
Procedure, shortened: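 HCT-116 p53 beta-lactamase reporter cells (4000/well) preincubated 5 h, then compound (217-fold dilution of DMSO stock) for 16 h at 37C. CCF4-AM substrate added 2 h at room temperature; 460/530 nm emission ratio fitted upward versus DMSO.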

Row | Structure (SMILES) | outcome | AC50
66 | CC(C)=CCCC(C)=CCCC(C)=CCO | inactive | 
67 | O=Cc1ccc(F)cc1 | inactive | 
68 | OCC(CO)(CO)COCC(CO)(CO)CO | inactive | 
69 | CCCCC(CC)COC(=O)/C=C\C(=O)OCC(CC)CCCC (stereo not given) | inactive | 
70 | C=CC(=O)NCOCC(C)C | inactive | 
71 | COc1ccc(O)cc1 | inactive | 
72 | O=C[C@@H](O)[C@H](O)[C@H](O)CO | inactive | 
73 | CC(=O)Nc1ccccc1O | inactive | 
74 | CC(C#N)(CCC(=O)O)N=NC(C)(C#N)CCC(=O)O (stereo not given) | inactive | 
75 | CC(C)(C)NC(N)=O | inactive | 
76 | COc1cccc(OC)c1 | inactive | 
77 | C=C[Si](OCC)(OCC)OCC | inactive | 
78 | CCCCCOC(=O)CCC | inactive | 
79 | C=CC(=O)OCC(O)COc1ccccc1 (stereo not given) |  | 37.6 µM (active)
80 | CC(C)C1CCC(O)CC1 (stereo not given) | inactive | 
81 | Nc1ccc(S(=O)(=O)O)c(N)c1 | inactive | 
82 | CCCCCCCCCCCCSC | inactive | 
83 | CCCCCCCCCCCCCCCC(=O)OC[C@H](O)[C@H]1OC(=O)C(O)=C1O | inactive | 
84 | CCCCCCCCCCC(CO)CCCCCCCC (stereo not given) | inactive | 
85 | CC(C)=CCC/C(C)=C/COC=O | inactive | 
86 | C=CC(=O)OCCn1c(=O)n(CCOC(=O)C=C)c(=O)n(CCOC(=O)C=C)c1=O | inactive | 
87 | CO[Si](CCCn1c(=O)n(CCC[Si](OC)(OC)OC)c(=O)n(CCC[Si](OC)(OC)OC)c1=O)(OC)OC | inactive | 
88 | CC(=O)c1c(C)cc(C(C)(C)C)cc1C | inactive | 
89 | C=C[C@@H](C)CCC=C(C)C | inactive | 
90 | O=C1CCCCCCCCCCCCCCO1 | inactive | 
91 | CCCCCCCCCCCCCCCCCC(=O)OCC(CC)CCCC (stereo not given) | inactive | 
92 | C=CCOc1nc(OCC=C)nc(OCC=C)n1 | inactive | 
93 | CCC(C)CCCC(C)(C)O (stereo not given) | inactive | 
94 | CC(=O)C(C)=O | inactive | 
95 | Cc1ccc(C=O)s1 | inactive | 
